The text below walks through data of article PMC11062922 (Nature Chemical Biology, 2023).

Common to all, as to set-up: species or system human, MV4-11 + K-562 + COLO205 + SK-N-BE2 + OVCAR-8
Test [1] relates to AKT2. Particulars: read-out: apparent Kd, compound concentrations: 100 nM and 1000 nM (sheet 'Samples'), n = 1.
Test [2] concerns CSNK1D. Particulars: read-out: apparent Kd; compound concentrations: 100 nM and 1000 nM (sheet 'Samples'), CATDS: 0.20295054988008099; n = 1.
In test [3] the test system is DYNC1LI1. Conditions: read-out: apparent Kd; compound concentrations: 100 nM and 1000 nM (sheet 'Samples'), CATDS: 0.215188969129953; n = 1.
The test system of test [4] is MAPK14. Conditions: read-out: apparent Kd; compound concentrations: 100 nM and 1000 nM (sheet 'Samples'), CATDS: 0.21262407645477699; n = 1.
Test [5] deals with NQO1. Particulars: read-out: apparent Kd; compound concentrations: 100 nM and 1000 nM (sheet 'Samples'), CATDS: 0.18936127019719301; n = 1.
For test [6], the system named is ATM. Conditions: read-out: apparent Kd, n = 1.
The subject of test [7] is FECH. Conditions: read-out: apparent Kd; compound concentrations: 100 nM and 1000 nM (sheet 'Samples'), CATDS: 0.190744919400651; n = 1.
In test [8] the test system is PIK3CA. Conditions: read-out: apparent Kd, compound concentrations: 100 nM and 1000 nM (sheet 'Samples'), n = 1.
Test [9] relates to PLK1. Conditions: read-out: apparent Kd, compound concentrations: 100 nM and 1000 nM (sheet 'Samples'), n = 1.
Test [10] deals with PRKACG. Conditions: read-out: apparent Kd; compound concentrations: 100 nM and 1000 nM (sheet 'Samples'), CATDS: 0.152371623335085; n = 1.
For test [11], the system named is GSK3A. Particulars: read-out: apparent Kd; compound concentrations: 100 nM and 1000 nM (sheet 'Samples'), CATDS: 0.20080889855539999; n = 1.
Test [12] has as its system GSK3B. Particulars: read-out: apparent Kd; compound concentrations: 100 nM and 1000 nM (sheet 'Samples'), CATDS: 0.19196654372997399; n = 1.
Test [13] relates to CDK16. Conditions: read-out: apparent Kd; compound concentrations:100 nM and 1000 nM (sheet 'Samples'); n = 1.
Test [14] relates to CDK17. Particulars: read-out: apparent Kd; compound concentrations:100 nM and 1000 nM (sheet 'Samples'); n = 1.
Test [15] deals with CDK2. Conditions: read-out: apparent Kd; compound concentrations:100 nM and 1000 nM (sheet 'Samples'); n = 1.
In test [16] the test system is CLK4. Conditions: read-out: apparent Kd; compound concentrations:100 nM and 1000 nM (sheet 'Samples'); n = 1.
Test [17] concerns PAK4. Particulars: read-out: apparent Kd; compound concentrations:100 nM and 1000 nM (sheet 'Samples'); n = 1.
Test [18] concerns STK3. Particulars: read-out: apparent Kd; compound concentrations:100 nM and 1000 nM (sheet 'Samples'); n = 1.
Test [19] has as its system STK4. Particulars: read-out: apparent Kd; compound concentrations:100 nM and 1000 nM (sheet 'Samples'); n = 1.
The subject of test [20] is MAP2K2. Particulars: read-out: apparent Kd; compound concentrations: 100 nM and 1000 nM (sheet 'Samples'), CATDS: 0.187838411723944; n = 1.
For test [21], the system named is RIOK2. Conditions: read-out: apparent Kd; compound concentrations: 100 nM and 1000 nM (sheet 'Samples'), CATDS: 0.18243724402643599; n = 1.
In test [22] the test system is STK26. Conditions: read-out: apparent Kd; compound concentrations: 100 nM and 1000 nM (sheet 'Samples'), CATDS: 0.193816418498372; n = 1.
Test [23] relates to PIM2. Particulars: read-out: apparent Kd; compound concentrations: 100 nM and 1000 nM (sheet 'Samples'), CATDS: 0.52192336058926703; n = 1.
In test [24] the test system is AP1G1. Particulars: read-out: apparent Kd; compound concentrations:100 nM and 1000 nM (sheet 'Samples'); n = 1.

Each structure is given as a SMILES string. Like-named read-outs stand apart in the source and are kept apart here.

Turning to `CSc1nccc(-c2c(-c3ccc(F)cc3)ncn2CCCN2CCOCC2)n1.Cl` [SB-217146-A], the potency estimated from few doses in [1] (CATDS: 0.183770633421974) was 2140 nM; in [2] it was 1740 nM; in test [3], 1560 nM; in test [4], 1590 nM; in test [5], 2010 nM.

On to `COc1cccc(COc2cc(-n3cnc4ccccc43)sc2C(N)=O)c1` [GW804482X], for which the potency estimated from few doses in test [6] (compound concentrations: 100 nM and 1000 nM (sheet 'Samples'), CATDS: 0.32091008376932201) is 210 nM; in test [7] it was 558 nM; in test [8] (CATDS: 0.27121911823644002) it was 277 nM; in test [9] (CATDS: 0.15646266136602699) it was 938 nM; in test [10], 1020 nM.

Take `Cc1c(C2=C(c3cn(C)c4ccccc34)C(=O)NC2=O)c2ccccc2n1C` [RO0317777-000]: the potency estimated from few doses was 20.1 nM in test [6] (compound concentrations: 100 nM and 1000 nM (sheet 'Samples'), CATDS: 0.73643038354307599); 343 nM in test [11]; 397 nM in test [12]; 247 nM in [8] (CATDS: 0.224567790498646).

`COc1cc(F)c(F)cc1C(=O)c1cnc(NC2CCN(S(C)(=O)=O)CC2)nc1N` [RO4595655-000]: the potency estimated from few doses in [6] (compound concentrations:100 nM and 1000 nM (sheet 'Samples')) was 157 nM; in [13] it was 1510 nM; in test [14], 1840 nM; in test [15], 1210 nM; in test [16], 1430 nM; in test [17], 1340 nM. Moreover, the potency estimated from few doses was 2300 nM in test [18] and 1690 nM in test [19].

Consider `C[C@@H](Oc1cc(-n2cnc3ccc(NC(=O)NC(C)(C)C)cc32)sc1C(N)=O)c1ccccc1Cl` [GSK346294A], for which the potency estimated from few doses was 2320 nM in test [1] (CATDS: 0.175578596413346); 1980 nM in [20]; 851 nM in test [9] (CATDS: 0.29940463058405897); 2120 nM in [21]; 1850 nM in [22].

Take `Cc1ccc(C(=O)NC2CCCCC2)cc1-c1ccc(C(=O)NCC2CC2)cc1` [GW782907X]: the potency estimated from few doses is 1850 nM in test [1] (CATDS: 0.479844173242639) and 1560 nM in [23].

With `COc1cccc(OC)c1C(=O)Nc1cccc(-c2nn3ccccc3c2-c2ccnc(Nc3cccc(F)c3)n2)c1` [GSK361065A], the potency estimated from few doses in [24] is 895 nM.
